Assay results taken from the OligoGym collection.

Target: SNRNP70
Assay: pooled miR-30 sensor sort-seq; sequence = guide strand
Conditions: shRNA
Note: reference of the scale not given here.

Sequence	sensor-assay potency score (higher = more potent)
TTGATAGGTCCGTACACCTCAA	-0.456
TACACCTCAAACTCTCTCCGGA	0.28
TTTGATAGGTCCGTACACCTCA	0.253

Target: SNRPD1
Assay: as above
Conditions: shRNA

Sequence	sensor-assay potency score (higher = more potent)
TCAACATCCACAAGTAGTGTAT	-0.261
TTCAACATCCACAAGTAGTGTA	0.419
TTCTCTGTTCTTCAGGGTCATT	-1.71
TAGAATAAAATACCGAATGTTA	-0.767
TCTTCCTGCAACAGCTTCCCTT	-1.09
TAGATTTCACCTTAGGTTCAAC	-0.589
TCATGCTGACATCCACACCTGT	-0.408
TCTGGTAGAATAAAATACCGAA	0.138
TGTGATTGTTCCATGGACCTGT	1.16
TATCCAGAGGTAAACTGTCTGG	-1.01
TTAAGATGTGTATTCATGCTGA	-0.136
TACAGGTTCTCTGTTCTTCAGG	-0.643

Target: SNTG1
Assay: as above
Conditions: shRNA

Sequence	sensor-assay potency score (higher = more potent)
TTAGAGTCACTTCTTCTCCAGC	-1
TGAAGCACTGTTTCCGTCGGTC	-0.425
TTTGTTGCAGCATCAAAGCAGA	-0.518
TTGCTCGTGGTAGCAGAGCTGG	-1.52
TTTAATATTGTGCTTTGTGAGA	-0.565
TTATCTGTAGAATTGCATCTCC	0.36
TTGGAGCACATGCACAATCTTC	-1.22
TGACTTTCTAGCACACATGCAT	-0.281
TAGCACACATGCATAGGTCTTG	0.196
TAATGTGTCTGTATTGTTGGGA	0.882
TTGTCTTCTGATGGTCACCGTT	-1.02
TAGGTCTTGCACTGTATCCGTT	-0.173

Target: SNX19
Assay: as above
Conditions: shRNA

Sequence	sensor-assay potency score (higher = more potent)
TACTTCACAGTATAGAGTGTGT	-0.265
TTTCCAGTAACTTTGTCTGTTT	-0.546
TTTCTTCACACATCCCACCCAA	-0.125
TAGATCTGGTTTCTCCTCCAGA	-0.172
TAAAGGACTGATTATAACCGTA	-0.44
TTAATATACAGCACTTCCCTGT	0.105
TTATTGAGGTGACAGCTCGATC	-1.16
TGAGGTGACAGCTCGATCCAGC	0.362
TACTCTGTCACTGTCCATGTTT	-0.134
TGAACTTTCGTAGATCTGGTTT	-0.266
TTCTACTCTGTCACTGTCCATG	-0.887
TAACTCTACTTCCCTGACCTGG	-0.776
